# Assay results from the supplement of paper PMC6607015.
# Where a name gives a salt, the structure may show the parent alone.
# What was measured:
# Conditions in all cases: compound concentration in added solution (µM; 5 µl added to 20 µl cells): 10; 18 h
# [1] = test system: A431; assay: LBPA endosome anti-LBPA integrated intensity (sum per cell), Z-score; higher = more LBPA staining
# Procedure, shortened: (§1)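 Four 20× images per well were taken of HeLa MZ or A431 cells that had been seeded at 3,500 per well in 20 µl onto 5 µl of 10 µM compound solution in duplicate 384-well imaging plates. Before imaging, cells were incubated 18 h, fixed in 4% PFA and stained with 6C4 anti-LBPA antibody, filipin, propidium iodide and CellTracker green. Values are Z-scores normalised in AcuityXpress from MetaXpress-derived per-cell integrated LBPA or filipin intensity, either whole-cell or within LBPA endosomes.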
# [2] = test system: HeLa MZ; assay: as above
# Procedure, shortened: as §1
# [3] = test system: A431; assay: whole-cell filipin (free cholesterol) integrated intensity, Z-score; higher = more cholesterol staining
# Procedure, shortened: as §1
# [4] = test system: HeLa MZ; assay: as above
# Procedure, shortened: as §1
# [5] = test system: A431; assay: filipin (cholesterol) integrated intensity within LBPA endosomes, Z-score; higher = more cholesterol in LBPA endosomes
# Procedure, shortened: as §1
# [6] = test system: HeLa MZ; assay: as above
# Procedure, shortened: as §1
SMILES,LBPA endosome anti-LBPA integrated intensity (z-score) [1],LBPA endosome anti-LBPA integrated intensity (z-score) [2],whole-cell filipin (z-score) [3],whole-cell filipin (z-score) [4],filipin (z-score) [5],filipin (z-score) [6]
CCCCC1C(=O)N(c2ccccc2)N(c2ccccc2)C1=O [Phenylbutazone],-0.242,0.571,-0.047,0.231,-0.314,-0.301
CCN1CCN(C(=O)N[C@@H](C(=O)N[C@@H]2C(=O)N3C(C(=O)O)=C(CSc4nnnn4C)CS[C@H]23)c2ccc(O)cc2)C(=O)C1=O [Cefoperazone dihydrate],-0.512,-0.941,-0.712,-0.226,-0.522,-0.518
CN(C)CCOC(=O)C(c1ccccc1)C1(O)CCCC1 (stereo not drawn) [Cyclopentolate hydrochloride],-0.331,0.664,0.119,-0.332,-0.39,-0.209
O=c1oc2ccccc2c(O)c1Cc1c(O)c2ccccc2oc1=O [Dicumarol],-0.455,-0.834,-0.37,-0.48,-0.64,-0.672
Nc1ccc(/N=N/c2ccccc2)c(N)n1 [Phenazopyridine hydrochloride],-0.183,0.466,-0.169,-0.724,-0.32,-0.502
C[C@H]1O[C@H](O[C@H]2[C@H](O)[C@@H](O)[C@@H](O[C@H]3[C@H](O)[C@@H](O)C(O)O[C@@H]3CO)O[C@@H]2CO)[C@H](O)[C@@H](O)[C@@H]1N[C@H]1C=C(CO)[C@@H](O)[C@H](O)[C@H]1O (stereo partly drawn) [Acarbose],-0.482,-0.645,-0.828,-0.123,-0.508,-0.442
CCN(CC)C(=O)N1CCN(C)CC1 [Diethylcarbamazine citrate],-0.522,-0.824,-0.731,-0.758,-0.529,-0.553
COc1cc(NS(=O)(=O)c2ccc(N)cc2)nc(OC)n1 [Sulfadimethoxine],-0.522,-0.857,-0.62,0.132,-0.482,-0.404
COc1c(O[C@@H]2O[C@H](CO)[C@@H](O)[C@H](O)[C@H]2O)cc2c(c1OC)-c1ccc(SC)c(=O)cc1[C@@H](NC(C)=O)CC2 [Thiocolchicoside],-0.551,-0.233,-0.589,-0.789,-0.477,-0.471
NCCCC(O)(P(=O)(O)O)P(=O)(O)O [Alendronate sodium],-0.662,-1.69,-0.705,-0.128,-0.56,-0.588
CNS(=O)(=O)Cc1ccc2[nH]cc(CCN(C)C)c2c1 [Sumatriptan succinate],-0.406,0.265,-0.574,-0.339,-0.423,-0.484
COc1cc(C(=O)NCc2ccc(OCCN(C)C)cc2)cc(OC)c1OC [Trimethobenzamide hydrochloride],-0.218,-0.274,-0.94,-0.877,-0.32,-0.334
OCCN1CCN(CCCN2c3ccccc3Sc3ccc(Cl)cc32)CC1 [Perphenazine],3.24,0.966,-0.472,-0.434,2.14,2.73
COc1ccc2c3c1O[C@H]1C[C@@H](O)C=C[C@@]31CCN(C)C2 [Galanthamine hydrobromide],-0.594,-0.476,-0.752,-0.607,-0.584,-0.496
NC(=O)c1cnccn1 [Pyrazinamide],-0.586,-0.505,-0.486,-0.665,-0.578,-0.581
O=C(O)CN(CCN(CC(=O)O)CC(=O)O)CCN(CC(=O)O)CC(=O)O [Pentetic acid],-0.425,-1.12,-0.45,-0.669,-0.443,-0.521
COc1ncnc(NS(=O)(=O)c2ccc(N)cc2)c1OC [Sulfadoxine],-0.426,-0.662,0.0314,-0.436,-0.379,-0.505
OCCN1C[C@H](O)[C@@H](O)[C@H](O)[C@H]1CO [Miglitol],-0.534,-0.285,-0.628,-0.643,-0.487,-0.578
O=C(c1ccc(F)cc1)C1CCN(CCn2c(=O)[nH]c3ccccc3c2=O)CC1 [Ketanserin tartrate hydrate],0.533,0.294,0.959,0.523,0.805,0.808
CC[N+](C)(C)Cc1ccccc1Br [Bretylium tosylate],-0.568,-0.254,-0.37,-0.522,-0.5,-0.561
Clc1ccc2c(c1)CCc1cccnc1C2=C1CCNCC1 [Desloratadine],3.93,2.5,1.63,0.223,2.69,2.81
NCCc1cc[nH]n1 [Betazole hydrochloride],-0.528,0.0261,-0.472,-0.657,-0.476,-0.51
CC(=O)Nc1c(I)c(C(=O)N[C@H]2C(O)O[C@H](CO)[C@@H](O)[C@@H]2O)c(I)c(N(C)C(C)=O)c1I (stereo partly drawn) [Metrizamide],-0.495,-0.295,-0.527,-0.9,-0.561,-0.597
CN1CCN(CCCN2c3ccccc3Sc3ccc(C(F)(F)F)cc32)CC1 [Trifluoperazine dihydrochloride],1.83,-0.0806,-0.826,0.153,2.06,3.01

SMILES,LBPA endosome anti-LBPA integrated intensity (z-score) [1],LBPA endosome anti-LBPA integrated intensity (z-score) [2],whole-cell filipin (z-score) [3],whole-cell filipin (z-score) [4],filipin (z-score) [5],filipin (z-score) [6]
CCc1cccc(CC)c1NC(=O)CN(CC(=O)O)CC(=O)O [Etifenin],-0.633,-1.24,-0.798,-0.697,-0.521,-0.638
CCC1(c2ccccc2)C(=O)NCNC1=O [Primidone],-0.559,-0.0866,-0.586,-0.472,-0.509,-0.574
CN1C2CCCC1CC(NC(=O)c1nn(C)c3ccccc13)C2 (stereo not drawn) [Granisetron],0.179,1.05,0.826,0.449,-0.132,0.382
CCOC(=O)C(C)(C)Oc1ccc(Cl)cc1 [Clofibrate],-0.34,-0.523,-0.116,-0.429,-0.352,-0.657
CN(C)[C@@H]1C(O)=C(C(N)=O)C(=O)[C@@]2(O)C(O)=C3C(=O)c4c(O)cccc4[C@@](C)(O)[C@H]3C[C@@H]12 [Tetracycline hydrochloride],-0.508,0.0873,-0.872,-0.867,-0.521,-0.698
C#C[C@]1(OC(C)=O)CC[C@H]2[C@@H]3CCC4=CC(=NO)CC[C@@H]4[C@H]3CC[C@@]21CC (mixture of isomers) [Norgestimate],-0.26,1.65,0.197,0.173,-0.31,0.087
CC(C)NCC(O)COc1ccc(CCOCC2CC2)cc1 (stereo not drawn) [Betaxolol hydrochloride],2.57,2.19,0.139,-0.283,0.614,0.292
CCOC(=O)[C@H](CCc1ccccc1)N[C@@H](C)C(=O)N1[C@H](C(=O)O)C[C@@H]2CCC[C@@H]21 [Ramipril],-0.401,-1.57,-0.0336,-0.633,-0.446,-0.529
CCOC(=O)[C@@](C)(N)Cc1ccc(O)c(O)c1 [Methyldopate hydrochloride],-0.346,-0.632,-0.323,-0.577,-0.327,-0.42
COc1ccc2cc(CCC(C)=O)ccc2c1 [Nabumetone],-0.302,0.891,-0.304,0.488,-0.495,-0.175
CCCCNC(=O)NS(=O)(=O)c1ccc(C)cc1 [Tolbutamide],-0.288,0.292,-0.409,-0.426,-0.47,-0.503
Cc1cccc(CN2CCN(C(c3ccccc3)c3ccc(Cl)cc3)CC2)c1 (stereo not drawn) [Meclozine dihydrochloride],-0.277,-0.335,-0.336,-0.815,-0.233,-0.413
NS(=O)(=O)c1cc(C(=O)O)cc(N2CCCC2)c1Oc1ccccc1 [Piretanide],-0.606,-1.16,-0.2,0.517,-0.411,-0.576
CC(=O)OCC(=O)[C@@]1(O)[C@H](C)C[C@H]2[C@@H]3CCC4=CC(=O)C=C[C@]4(C)[C@@]3(F)[C@@H](O)C[C@@]21C [Dexamethasone acetate],-0.279,-0.245,-0.619,-0.504,-0.34,-0.593
CC(C)(C(=O)c1cccnc1)c1cccnc1 [Metyrapone],-0.435,-0.575,-0.128,-0.599,-0.359,-0.375
N#Cc1ccc(C(c2ccc(C#N)cc2)n2cncn2)cc1 [Letrozole],-0.371,0.276,0.375,0.337,-0.552,-0.548
Cc1c(Nc2ncccc2C(=O)O)cccc1C(F)(F)F [Flunixin meglumine],-0.51,-0.897,-0.493,-0.611,-0.459,-0.549
CNCC[C@@H](Oc1ccccc1C)c1ccccc1 [Tomoxetine hydrochloride],-0.073,-0.709,0.0322,-0.417,-0.072,-0.0592
Nc1nc(=O)c2c([nH]1)NC[C@@H](CNc1ccc(C(=O)N[C@@H](CCC(=O)O)C(=O)O)cc1)N2C=O [Folinic acid calcium salt],-0.476,-0.265,-0.437,-0.13,-0.451,-0.42
CC(=O)N1CCN(c2ccc(OCC3COC(Cn4ccnc4)(c4ccc(Cl)cc4Cl)O3)cc2)CC1 (stereo not drawn) [Ketoconazole],1.81,1.94,3.72,3.7,3.52,4.06
O=C(CCCN1CCC(O)(c2ccc(Cl)cc2)CC1)c1ccc(F)cc1 [Haloperidol],2.66,2.75,1.61,0.834,2.42,2.21
C[C@@H](O)[C@H]1C(=O)N2C(C(=O)O)=C(SCCNC=N)C[C@H]12 [Imipenem],-0.41,0.231,-0.414,0.00347,-0.461,-0.385
CC(=O)O[C@H]1C[C@@]2(C)[C@@H](C[C@@H](O)[C@H]3[C@@]4(C)CC[C@@H](O)[C@@H](C)[C@@H]4CC[C@@]32C)/C1=C(\CCC=C(C)C)C(=O)O [Fusidic acid sodium salt],-0.322,0.503,-0.581,0.0569,-0.49,-0.416
CC(=O)N(O)CCCCCNC(=O)CCC(=O)N(O)CCCCCNC(=O)CCC(=O)N(O)CCCCCN [Deferoxamine mesylate],-0.408,-0.755,0.541,-0.469,-0.422,-0.499
